# According to ChEMBL document CHEMBL3988442, “University of Dundee, Small-Polar-MMV Screening Library” (2021):
# In all, about 48,000 compounds went through this assay and about 13,000 (27%) showed an effect of 50% or more. This is one part of the list.
# System: Wolbachia pipientis
# Assay: Anti-Wolbachia Cell-Based Screen
# Assay type: functional
# Parameters: scale not given: in the data most compounds retested in dose-response had high values
# Conditions: 5 µM
row,Compound,Percent Effect [%]
1,Fc1ccc(C(CNc2ccncn2)N2CCCCC2)cc1 (stereo not drawn),113.6
2,CN1CC(c2cc(O)nc(NCc3ccc(Cl)cc3)n2)CC1=O (stereo not drawn),70.24
3,Cc1ccsc1C(=O)N1CC2CC1(C(=O)NCc1ccco1)C2,-21.25
4,CC(NCc1ccc(F)cc1)c1ccc(OCC(=O)NC2CC2)cc1 (stereo not drawn),13.29
5,O=C(c1ccc(-c2cnco2)cc1)N1CCC(Nc2cccnn2)CC1,107
6,COc1cccc(C(=O)N2CCc3ncnc(C)c3CC2)c1,-6.547
7,CC(C(=O)Nc1ncccn1)N1CCC(n2ccnc2)CC1 (stereo not drawn),-2.043
8,CC(C)c1cc(CN2CCC(N)CC2)no1,118.3
9,CC(=O)NCc1ccc(C(=O)N2CCCC2c2cnn(C)c2)cc1 (stereo not drawn),89.24
10,CCC(C)N1CCc2c(C(=O)N(C)Cc3ccccn3)nn(C)c2C1 (stereo not drawn),-11.92
11,CN(CC(N)=O)C(=O)c1cnc(-c2ccc(Cl)s2)s1,2.419
12,O=C(NCc1cccs1)C1CNCC12CCOCC2.O=C(O)C(F)(F)F (stereo not drawn),1.102
13,O=C(Nc1cnccn1)[C@H]1CC[C@@H]2[C@@H](CCN2Cc2ccoc2)O1.O=C(O)C(F)(F)F,111.7
14,COc1ccc(CCC(=O)N2CCCCC2Cn2cccn2)cc1F (stereo not drawn),155.4
15,Cc1ccc(C(=O)NCCS(C)(=O)=O)c(=O)[nH]1,-10.31
16,Cc1cc(=O)[nH]c(NCCNC(=O)CN2CCCCCC2)n1,0.3352
17,CC(C)CN1CCc2[nH]cnc2C12CCN(C(=O)c1ccccn1)CC2,2.853
18,COCCN(CC(F)F)c1cc(COC)nc2ncnn12,3.034
19,CC1CCN(C(CNC(=O)Cn2cccn2)c2cccs2)CC1 (stereo not drawn),-3.451
20,Cc1cc(I)cnc1NC(=O)C(C)(C)C,-4.531
21,CN(CCc1cn[nH]c1)Cc1nc(Cc2cccc(C(F)(F)F)c2)no1,-3.312

row,Compound,Percent Effect [%]
1,COc1ccc(C[C@H]2CN(c3cc(OC)ncn3)CC[C@H]2OC)cc1.O=C(O)C(F)(F)F,-1.133
2,Cc1ccc(N2CC3(COCCN(Cc4cccnc4)C3)OCC2=O)s1.O=C(O)C(F)(F)F.O=C(O)C(F)(F)F (stereo not drawn),6.598
3,O=C(Nc1cn[nH]c1)NC1CCN(c2ccccc2OC(F)F)C1 (stereo not drawn),-20.77
4,CCNC(=O)NCc1cccc(N2CC=CC2)c1,-0.5505
5,CNC(=O)c1ccc(NC(=O)NC(C)c2cc(C)oc2C)cc1 (stereo not drawn),-7.2
6,Cc1cnc(N2CCO[C@@H]3CC(COCc4cccnc4)C[C@H]32)nc1.O=C(O)C(F)(F)F.O=C(O)C(F)(F)F (stereo partly drawn),79.55
7,CCOc1ccccc1CC(=O)N1C[C@@H](C(=O)O)[C@H](C2CC2)C1,111.1
8,Cc1nc(N2CCCC2)nc2c1CN(C(=O)NC(C)C)CC2,102.9
9,CCn1nc(C)cc1C(=O)N1C[C@@H]2C[C@@H](C)O[C@@H]2C1.O=C(O)C(F)(F)F,99.49
10,CCOc1ccccc1CC(=O)N1C[C@@H](C(=O)O)[C@H](c2ccncc2)C1,102.2
11,COCC(=O)N1C[C@@H]2COC[C@]2(COC)C1,-5.007
12,Cc1cc(C(=O)NC2CCCCNC2=O)c(=O)[nH]c1C (stereo not drawn),-5.405
13,CC(C)OCc1nn(C)c2c1CCN(CC1CC1)C2.O=C(O)C(F)(F)F,103.7
14,Cc1cccc(S(=O)(=O)N2C[C@H]3C[C@H](C(=O)NCC(C)C)[C@@H](C2)O3)c1,-2.145
15,CNc1nc2c(c(C(=O)N3CCCC3)n1)CN(C(=O)C1CCCC1)CC2,99.86
16,CCC(=O)N1CCCCC1c1nc(O)c2c(n1)CN(C(=O)C1CC1)CC2 (stereo not drawn),109.8
17,Cc1cc(=O)n(CC(=O)Nc2ccc(C(N)=O)cc2)nc1C,4.74
18,Cc1noc(C)c1CN1CCc2ncnc(-c3ccccc3)c2CC1.O=C(O)C(F)(F)F,91.91
19,CCc1ccc(O)c(C(=O)NC2CCN(S(=O)(=O)CC)CC2)c1,-4.06
20,CC(=O)Nc1nc(CN2CCCCC2Cn2cncn2)cs1 (stereo not drawn),101
21,CCc1nnc2n1CCN(C(=O)Cc1csc(-c3ccco3)n1)C2,-5.069

row,Compound,Percent Effect [%]
1,CN1CCCC(c2cccc(CCC(=O)NCC3(C)COC3)n2)C1 (stereo not drawn),99.75
2,CN(C)c1ccc(CC(=O)N2CCOCC(O)C2)cc1 (stereo not drawn),-50.44
3,O=C(NCc1ccco1)[C@@]12CCO[C@@H]1CCN(CC1CCOCC1)C2.O=C(O)C(F)(F)F,-4.272
4,CN1CSC[C@H]1C(=O)N1CCN(Cc2cccc(Cl)c2)CC1,-11.1
5,c1cc(CN2CCCn3nnc(COCC4CC4)c3C2)ccn1,-2.908
6,c1cc(-c2noc(-c3cc(C4CC4)on3)n2)cc(N2CCCCC2)n1,-2.255
7,Cc1ccc2cc(CNCCCO)c(=O)[nH]c2c1,-12.61
8,CC(C)Nc1cc(N2CCCC3(CN(C)C(=O)O3)C2)ncn1 (stereo not drawn),-4.728
9,COC(CNC(=O)c1cn(C)nn1)c1ccccc1C (stereo not drawn),-14.48
10,Cc1noc(C)c1CN1CCc2ncc(CN(C)C)n2CC1.O=C(O)C(F)(F)F.O=C(O)C(F)(F)F,-8.609
11,CC(C)OCCCNC(=O)C1CCC(=O)N(C2CCCC2)C1 (stereo not drawn),25.57
12,c1ccc(CCCN2CCOC(Cn3cccn3)C2)cc1 (stereo not drawn),128.6
13,Cc1cnn(C2CCCN(C(=O)c3cn(-c4ccccc4)nn3)C2)c1 (stereo not drawn),117.4
14,CCN(CC)CCSc1nnc(N2CCN(c3ccc(F)cc3)CC2)s1,10.77
15,O=C(O)CCc1cc2n(n1)CCN(Cc1ccc3[nH]ccc3c1)C2,-14.18
16,Cc1cc(NCc2cc3n(n2)CCCN(S(C)(=O)=O)C3)ncn1,-6.593
17,CCN(Cc1noc(C2CC2)n1)Cc1ccc(C#N)cc1F,-1.413
18,CC(C)(C)SCC(=O)NC(C)(C(N)=O)c1cccc(Cl)c1 (stereo not drawn),113.7
19,COc1ccc(OCc2cc(C(=O)N3CCOCC3)n[nH]2)c(Cl)c1,-1.083
20,CN1CCN(C2CCN(CCOc3ccccc3F)CC2)C1=O,107.7
21,FC(F)(F)c1ccc2nc([C@H]3CCN(C4CCC4)C3)[nH]c2c1,0.6058
